Laboratory results from PubChem BioAssay (NCI).
About 83,000 compounds went through this panel and 20% of them were active in at least one assay; those are over-represented in the sample as a whole.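 Values shown are percent growth following 48 h exposure of cells in 96-well plates to a single concentration of compound; below 10 was considered active.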 A number with no mark means an inactive call. Active and inactive are the calls of the source.

The compounds below were run on NCI-H522 lung (assay: NCI-60 one-dose screen, 48 h (100 = growth as untreated, 0 = no growth, -100 = all killed)). Conditions: 10 µM.
With `Cc1cccc(NC2=C(C#N)C(=O)NC3(CCCC3)S2)c1` the growth was 15.8%. `O=C1/C(=C\c2ccc(F)cc2)CN(C(=O)c2ccccc2)C/C1=C\c1ccc(F)cc1` was tested, and the growth was -8.75% (active). With `COc1cc(-c2cc(/C=C3\C(=O)Nc4ccccc43)[nH]n2)cc(OC)c1OC` the growth was 64.5%. In the case of `COc1cc(/C=C\c2cc(OC)c(OC)c(OC)c2)cc(NS(=O)(=O)c2ccc(Cl)cc2)c1OC`, the growth is reported as -9.34% (active). For `S=C1SCC(c2ccccc2)S1` (centres undefined), the growth was 131%. Work on `CCN(CC)Cc1cc(Nc2ccnc3cc(Cl)ccc23)ccc1OC` yielded a growth of 69.3%. Work on `COC(=O)C(C(C[N+](=O)[O-])c1ccccc1)=P(c1ccccc1)(c1ccccc1)c1ccccc1` (centres undefined) yielded a growth of 83.3%. For `O=S(=O)(NCCCNc1nccc(-c2c(-c3ccc(F)cc3)nc3sccn23)n1)c1ccc2ccccc2c1`, the growth was 46.2%. For `CC(=O)N1N=C(c2ccc(Cl)cc2)CC1c1sc(Cl)nc1Cl` (centres undefined), the growth was 81%. `O=c1[nH]c2ccc(Cl)cc2c2ccccc12` gave a growth of 109%. For `COc1ccc(NC2=NC(C)(CO)CS2)cc1` (centres undefined), the growth was -14.7% (active). Compound `N#Cc1ncc(Br)c(NC2CCCCCC2)n1` has a growth of 110%. `O=C(Nc1cccc(-n2cc(-c3ccncc3)c(-c3cc(O)cc(Cl)c3)n2)c1)Nc1ccc(Cl)c(C(F)(F)F)c1` was tested, and the growth was -16% (active). In the case of `Nc1ncn(C2OC(CO)C(O)C2O)c(=O)n1` (centres undefined), the growth is reported as -12.7% (active). Work on `O=C(Nc1nc(-c2ccccc2Cl)cs1)c1cc(-c2ccc(Cl)cc2)nc2ccc(Cl)cc12` yielded a growth of 57.8%. `Nc1c(C(=O)Nc2cccc(F)c2)sc2nc3c(cc12)C(=O)CCC3` was tested, and the growth was 5.31% (active). `COc1ccc(-c2cc(/C=C3\C(=O)Nc4ccc(Cl)cc43)[nH]n2)cc1OC` gave a growth of 89%. Compound `O=C1CC[C@@H]2CCCC[C@@H]2C1` has a growth of 90.3%. With `COc1ccc2c(c1)O/C(=C\c1ccc([N+](=O)[O-])s1)C2=O` the growth was -72.5% (active). For `Nc1nc(N)c2c(ccc3nccc32)[nH]1`, the growth was 37.9%. Work on `Nc1cc2c(cc1Cl)-c1ccc([N+](=O)[O-])cc1/C2=N\O` yielded a growth of 69.8%. Compound `COc1cc(-c2cc(/C=C/C(=O)c3ccc4c(c3)OCO4)[nH]n2)cc(OC)c1OC` has a growth of 57.4%. Compound `COc1ccc(Cl)cc1C(=O)Nc1nc2ccc(Cl)cc2s1` has a growth of 99.4%. For `Cc1cc2c(C)c3cc(C)c(N)cc3nc2cc1N`, the growth was -49.4% (active). `O=c1oc2cc(OS(=O)(=O)c3ccccc3)ccc2c2c1CCCCC2` was tested, and the growth was 66.4%.

The compounds below were run on A549/ATCC NSCLC in the same assay as above. Conditions: 10 µM.
`COc1cc(-c2cc(/C=C3\C(=O)Nc4cc(Cl)ccc43)[nH]n2)cc(OC)c1OC` was tested, and the growth was 43%. `CCCCCCc1cc(N=Nc2ccc(S(=O)(=O)Nc3cc(C)nc(C)n3)cc2)c(O)cc1O` showed a growth of 106%. For `N#CC1=C(Nc2ccccc2Cl)SC(c2ccccc2O)NC1=O` (centres undefined), the growth was 56.4%. `COc1cc(-c2nc(Nc3nc4ccccc4s3)[nH]c(=O)c2C#N)cc(OC)c1O` was tested, and the growth was 106%. `CCCCCCCCCCCCCCCCCCOCC(COCCOCC[N+]1(CCCCCC(=O)[O-])CCCC1)Oc1ncccn1` (centres undefined) showed a growth of 51.2%. With `COc1ccc(C2=NN(C(=O)c3ccc(S(C)(=O)=O)cc3)C(c3ccc(OC)c(OC)c3)C2)c(OC)c1` (centres undefined) the growth was 91.7%. With `COc1ccccc1CNCCCN1C(=O)c2ccc3c4c(ccc(c24)C1=O)C(=O)N(CCCN)C3=O` the growth was -28% (active). With `Nc1nc(N)c(NC(=O)CNc2ccc(C(=O)O)cc2)c(N)n1` the growth was 102%. Work on `c1ccc(CP(Cc2ccccc2)c2ccccc2)cc1` yielded a growth of 97%. With `COC(=O)C1(C)Cc2cc(OC(C)=O)c(OC(C)=O)cc2N1` (centres undefined) the growth was 31.6%. Work on `CC(=O)OCc1cc(-c2nc3ccccc3[nH]c2=O)nn1-c1ccc(Cl)cc1` yielded a growth of 52%. With `CC(=O)c1nc2ccccc2n1CCN1CCN(C)CC1` the growth was 31.2%. With `COc1ccc(-c2nn(-c3cccc(NC(=O)Nc4ccc(Cl)c(C(F)(F)F)c4)c3)cc2-c2ccncc2)cc1Cl` the growth was 8.45% (active). With `COc1cc(C(=O)/C=C/c2cc(-c3cc(OC)c(OC)c(OC)c3)n[nH]2)cc(OC)c1OC` the growth was 53.6%. Compound `Cc1cccc(NC2=C(C#N)C(=O)NC3(CCCC3)S2)c1` has a growth of 30.2%. For `O=C1/C(=C\c2ccc(F)cc2)CN(C(=O)c2ccccc2)C/C1=C\c1ccc(F)cc1`, the growth was 49.2%. With `COc1cc(-c2cc(/C=C3\C(=O)Nc4ccccc43)[nH]n2)cc(OC)c1OC` the growth was 54.6%. In the case of `COc1cc(/C=C\c2cc(OC)c(OC)c(OC)c2)cc(NS(=O)(=O)c2ccc(Cl)cc2)c1OC`, the growth is reported as 25.3%. In the case of `S=C1SCC(c2ccccc2)S1` (centres undefined), the growth is reported as 102%. With `CCN(CC)Cc1cc(Nc2ccnc3cc(Cl)ccc23)ccc1OC` the growth was 89.6%. Compound `COC(=O)C(C(C[N+](=O)[O-])c1ccccc1)=P(c1ccccc1)(c1ccccc1)c1ccccc1` (centres undefined) has a growth of 101%. Compound `O=S(=O)(NCCCNc1nccc(-c2c(-c3ccc(F)cc3)nc3sccn23)n1)c1ccc2ccccc2c1` has a growth of 28.9%. With `CC(=O)N1N=C(c2ccc(Cl)cc2)CC1c1sc(Cl)nc1Cl` (centres undefined) the growth was 78.5%. For `O=c1[nH]c2ccc(Cl)cc2c2ccccc12`, the growth was 79.5%. Work on `COc1ccc(NC2=NC(C)(CO)CS2)cc1` (centres undefined) yielded a growth of 42.8%. For `N#Cc1ncc(Br)c(NC2CCCCCC2)n1`, the growth was 89%. `O=C(Nc1cccc(-n2cc(-c3ccncc3)c(-c3cc(O)cc(Cl)c3)n2)c1)Nc1ccc(Cl)c(C(F)(F)F)c1` was tested, and the growth was 8.81% (active). Compound `Nc1ncn(C2OC(CO)C(O)C2O)c(=O)n1` (centres undefined) has a growth of 20.7%. Compound `O=C(Nc1nc(-c2ccccc2Cl)cs1)c1cc(-c2ccc(Cl)cc2)nc2ccc(Cl)cc12` has a growth of 92.7%. Work on `Nc1c(C(=O)Nc2cccc(F)c2)sc2nc3c(cc12)C(=O)CCC3` yielded a growth of 27.6%. Work on `COc1ccc(-c2cc(/C=C3\C(=O)Nc4ccc(Cl)cc43)[nH]n2)cc1OC` yielded a growth of 89.5%. In the case of `O=C1CC[C@@H]2CCCC[C@@H]2C1`, the growth is reported as 107%. Work on `COc1ccc2c(c1)O/C(=C\c1ccc([N+](=O)[O-])s1)C2=O` yielded a growth of 33.9%. In the case of `Nc1nc(N)c2c(ccc3nccc32)[nH]1`, the growth is reported as 2.16% (active). `Nc1cc2c(cc1Cl)-c1ccc([N+](=O)[O-])cc1/C2=N\O` showed a growth of 59.2%. `COc1cc(-c2cc(/C=C/C(=O)c3ccc4c(c3)OCO4)[nH]n2)cc(OC)c1OC` gave a growth of 87.2%. `COc1ccc(Cl)cc1C(=O)Nc1nc2ccc(Cl)cc2s1` gave a growth of 76.7%. In the case of `Cc1cc2c(C)c3cc(C)c(N)cc3nc2cc1N`, the growth is reported as 4.93% (active). `O=c1oc2cc(OS(=O)(=O)c3ccccc3)ccc2c2c1CCCCC2` showed a growth of 34.7%.
